# Data reported in PubChem BioAssay AID1159580 (chemical genetic matrix, 2015).
# Out of some 5,500 compounds screened, about 2,000 (36%) were called active. Another 18% or so got no clear call; they are omitted. This is one part of the list. A number with no mark means an inactive call. No stated cut-off is given here; in the data, active means normalized growth mostly below about 0.91 (no sharp cut-off); inconclusive means no clear call, values can overlap the other calls; inactive means mostly above about 0.92.
# Assay: chemical genetic growth profiling, strain panel (AID 1159580);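 further: tested at 20 µM; growth read once vehicle control cultures reached saturation at 30 °C; 1 = growth at the plate median or of vehicle wells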
# Settings: growth OD
# [1] = S. cerevisiae deletion strains, locus YJL187C, strain SWE1, stronger effect = lower value
smiles,measurement,setting,value
Cc1ccc(-n2cccc2)c(NC(=S)Nc2ccc(Br)cc2OC(F)(F)F)c1,normalized growth,"S. cerevisiae deletion strains, locus YAL013W, strain DEP1, stronger effect = lower value",0.978
same,normalized growth,"S. cerevisiae deletion strains, locus YBR229C, strain ROT2, stronger effect = lower value",1
same,normalized growth,"S. cerevisiae deletion strains, locus YDL101C, strain DUN1, stronger effect = lower value",1.02
same,normalized growth,"S. cerevisiae deletion strains, locus YDL134C, strain PPH21, stronger effect = lower value",1.01
same,normalized growth,"S. cerevisiae deletion strains, locus YDR150W, strain NUM1, stronger effect = lower value",0.892
same,normalized growth,"S. cerevisiae deletion strains, locus YEL061C, strain CIN8, stronger effect = lower value",0.988
same,normalized growth,"S. cerevisiae deletion strains, locus YGR078C, strain PAC10, stronger effect = lower value",0.973
same,normalized growth,"S. cerevisiae deletion strains, locus YGR229C, strain SMI1, stronger effect = lower value",1.03
same,normalized growth,"S. cerevisiae deletion strains, locus YHR030C, strain SLT2, stronger effect = lower value",0.558 (active)
same,normalized growth,"S. cerevisiae deletion strains, locus YHR087W, strain rtc3, stronger effect = lower value",1.02
same,normalized growth,[1],0.987
same,normalized growth,"S. cerevisiae deletion strains, locus YJR043C, strain POL32, stronger effect = lower value",1.03
same,normalized growth,"S. cerevisiae deletion strains, locus YJR075W, strain HOC1, stronger effect = lower value",0.972
same,normalized growth,"S. cerevisiae deletion strains, locus YLR039C, strain RIC1, stronger effect = lower value",0.621 (active)
same,normalized growth,"S. cerevisiae deletion strains, locus YLR058C, strain SHM2 (second series), stronger effect = lower value",1.01
same,normalized growth,"S. cerevisiae deletion strains, locus YLR085C, strain ARP6, stronger effect = lower value",0.658 (active)
same,normalized growth,"S. cerevisiae deletion strains, locus YLR262C, strain YPT6, stronger effect = lower value",0.587 (active)
same,normalized growth,"S. cerevisiae deletion strains, locus YML094W, strain GIM5, stronger effect = lower value",0.904
same,normalized growth,"S. cerevisiae deletion strains, locus YMR219W, strain ESC1, stronger effect = lower value",1.01
same,normalized growth,"S. cerevisiae deletion strains, locus YMR263W, strain SAP30, stronger effect = lower value",0.964
same,normalized growth,"S. cerevisiae deletion strains, locus YNL153C, strain GIM3, stronger effect = lower value",0.979
same,normalized growth,"S. cerevisiae deletion strains, locus YNL298W, strain CLA4 (second series), stronger effect = lower value",0.757 (active)
same,normalized growth,"S. cerevisiae deletion strains, locus YNL322C, strain KRE1, stronger effect = lower value",1.01
same,normalized growth,"S. cerevisiae deletion strains, locus YNR030W, strain Alg12, stronger effect = lower value",0.925
same,normalized growth,"S. cerevisiae deletion strains, locus YOL006C, strain TOP1, stronger effect = lower value",0.796
same,normalized growth,"S. cerevisiae deletion strains, locus YPL055C, strain LGE1, stronger effect = lower value",0.882
same,normalized growth,"S. cerevisiae deletion strains, locus YPL241C, strain CIN2, stronger effect = lower value",0.92
same,normalized growth,"S. cerevisiae deletion strains, locus YPR135W, strain CTF4, stronger effect = lower value",0.679
same,normalized growth,"S. cerevisiae strains, strain wild type, stronger effect = lower value",0.998
CCCCCCCCCCCCCCCC(=O)OC1C(SC)OC(C(NC(=O)C2CC(CCC)CN2C)C(C)Cl)C(O)C1O (stereo unspecified),normalized growth,"S. cerevisiae deletion strains, locus YAL021C, strain ccr4, stronger effect = lower value",0.958
same,normalized growth,"S. cerevisiae deletion strains, locus YAL026C, strain drs2, stronger effect = lower value",0.976
same,normalized growth,"S. cerevisiae deletion strains, locus YAL030W, strain snc1, stronger effect = lower value",0.989
same,normalized growth,"S. cerevisiae deletion strains, locus YBL061C, strain skt5, stronger effect = lower value",0.963
same,normalized growth,"S. cerevisiae deletion strains, locus YBR009C, strain hhf1, stronger effect = lower value",0.977
same,normalized growth,"S. cerevisiae deletion strains, locus YBR023C, strain chs3, stronger effect = lower value",0.984
same,normalized growth,"S. cerevisiae deletion strains, locus YBR171W, strain sec66, stronger effect = lower value",0.961
same,normalized growth,"S. cerevisiae deletion strains, locus YBR231C, strain swc5, stronger effect = lower value",0.979
same,normalized growth,"S. cerevisiae deletion strains, locus YBR279W, strain paf1, stronger effect = lower value",0.981
same,normalized growth,"S. cerevisiae deletion strains, locus YCL011C, strain gbp2, stronger effect = lower value",0.978
same,normalized growth,"S. cerevisiae deletion strains, locus YCL016C, strain dcc1, stronger effect = lower value",0.982
same,normalized growth,"S. cerevisiae deletion strains, locus YCL061C, strain MRC1, stronger effect = lower value",0.98
same,normalized growth,"S. cerevisiae deletion strains, locus YCL069W, strain vba3, stronger effect = lower value",0.985
same,normalized growth,"S. cerevisiae deletion strains, locus YCR088W, strain abp1, stronger effect = lower value",0.972
same,normalized growth,"S. cerevisiae deletion strains, locus YDL005C, strain med2, stronger effect = lower value",0.968
same,normalized growth,"S. cerevisiae deletion strains, locus YDL040C, strain nat1, stronger effect = lower value",0.979
same,normalized growth,"S. cerevisiae deletion strains, locus YDR001C, strain nth1, stronger effect = lower value",0.974
same,normalized growth,"S. cerevisiae deletion strains, locus YDR069C, strain doa4, stronger effect = lower value",0.975
same,normalized growth,"S. cerevisiae deletion strains, locus YDR137W, strain rgp1, stronger effect = lower value",1
same,normalized growth,"S. cerevisiae deletion strains, locus YDR159W, strain sac3, stronger effect = lower value",0.958
same,normalized growth,"S. cerevisiae deletion strains, locus YDR195W, strain ref2",0.964
same,normalized growth,"S. cerevisiae deletion strains, locus YDR297W, strain sur2, stronger effect = lower value",0.976
same,normalized growth,"S. cerevisiae deletion strains, locus YDR334W, strain swr1, stronger effect = lower value",0.973
same,normalized growth,"S. cerevisiae deletion strains, locus YDR335W, strain msn5, stronger effect = lower value",0.978
same,normalized growth,"S. cerevisiae deletion strains, locus YDR392W, strain spt3, stronger effect = lower value",0.96
same,normalized growth,"S. cerevisiae deletion strains, locus YEL003W, strain gim4, stronger effect = lower value",0.98
same,normalized growth,"S. cerevisiae deletion strains, locus YEL037C, strain rad23, stronger effect = lower value",0.979
same,normalized growth,"S. cerevisiae deletion strains, locus YEL061C, strain CIN8 (second series), stronger effect = lower value",0.985
same,normalized growth,"S. cerevisiae deletion strains, locus YER015W, strain faa2, stronger effect = lower value",0.972
same,normalized growth,"S. cerevisiae deletion strains, locus YER016W, strain bim1, stronger effect = lower value",0.976
same,normalized growth,"S. cerevisiae deletion strains, locus YER111C, strain swi4, stronger effect = lower value",0.964
same,normalized growth,"S. cerevisiae deletion strains, locus YER155C, strain BEM2 (second series), stronger effect = lower value",0.968
same,normalized growth,"S. cerevisiae deletion strains, locus YFR010W, strain ubp6, stronger effect = lower value",0.961
same,normalized growth,"S. cerevisiae deletion strains, locus YGL167C, strain pmr1, stronger effect = lower value",0.972
same,normalized growth,"S. cerevisiae deletion strains, locus YGL173C, strain kem1, stronger effect = lower value",0.975
same,normalized growth,"S. cerevisiae deletion strains, locus YGL227W, strain vid30, stronger effect = lower value",0.963
same,normalized growth,"S. cerevisiae deletion strains, locus YGL240W, strain doc1, stronger effect = lower value",0.983
same,normalized growth,"S. cerevisiae deletion strains, locus YGL253W, strain hxk2, stronger effect = lower value",0.978
same,normalized growth,"S. cerevisiae deletion strains, locus YHR013C, strain ard1, stronger effect = lower value",0.98
same,normalized growth,"S. cerevisiae deletion strains, locus YHR027C, strain rpn1, stronger effect = lower value",0.985
same,normalized growth,"S. cerevisiae deletion strains, locus YHR142W, strain chs7, stronger effect = lower value",0.97
same,normalized growth,"S. cerevisiae deletion strains, locus YJL092W, strain hpr5, stronger effect = lower value",0.967
same,normalized growth,"S. cerevisiae deletion strains, locus YJL095W, strain BCK1 (second series), stronger effect = lower value",0.99
same,normalized growth,"S. cerevisiae deletion strains, locus YJL115W, strain asf1, stronger effect = lower value",0.974
same,normalized growth,"S. cerevisiae deletion strains, locus YJL129C, strain trk1, stronger effect = lower value",0.983
same,normalized growth,"S. cerevisiae deletion strains, locus YJL154C, strain vps35, stronger effect = lower value",0.963
same,normalized growth,"S. cerevisiae deletion strains, locus YJL164C, strain tpk1, stronger effect = lower value",0.986
same,normalized growth,"S. cerevisiae deletion strains, locus YJL166W, strain qcr8, stronger effect = lower value",0.988
same,normalized growth,[1],0.982
same,normalized growth,"S. cerevisiae deletion strains, locus YKL160W, strain elf1, stronger effect = lower value",0.988
same,normalized growth,"S. cerevisiae deletion strains, locus YKR026C, strain gcn3, stronger effect = lower value",0.973
same,normalized growth,"S. cerevisiae deletion strains, locus YKR091W, strain srl3, stronger effect = lower value",0.985
same,normalized growth,"S. cerevisiae deletion strains, locus YLL001W, strain dnm1, stronger effect = lower value",0.99
same,normalized growth,"S. cerevisiae deletion strains, locus YLL026W, stronger effect = lower value",0.974
same,normalized growth,"S. cerevisiae deletion strains, locus YLL041C, strain sdh2, stronger effect = lower value",0.978
same,normalized growth,"S. cerevisiae deletion strains, locus YLR027C, strain aat2, stronger effect = lower value",0.976
same,normalized growth,"S. cerevisiae deletion strains, locus YLR221C, strain rsa3, stronger effect = lower value",0.976
same,normalized growth,"S. cerevisiae deletion strains, locus YLR258W, strain gsy2, stronger effect = lower value",0.984
same,normalized growth,"S. cerevisiae deletion strains, locus YLR262C, strain YPT6 (second series), stronger effect = lower value",1.02
same,normalized growth,"S. cerevisiae deletion strains, locus YLR320W, strain mms22, stronger effect = lower value",0.964
same,normalized growth,"S. cerevisiae deletion strains, locus YLR342W, strain FKS1, stronger effect = lower value",0.966
same,normalized growth,"S. cerevisiae deletion strains, locus YLR357W, strain rsc2, stronger effect = lower value",0.95
same,normalized growth,"S. cerevisiae deletion strains, locus YLR370C, strain arc18, stronger effect = lower value",0.977
same,normalized growth,"S. cerevisiae deletion strains, locus YLR384C, strain iki3, stronger effect = lower value",0.955
same,normalized growth,"S. cerevisiae deletion strains, locus YML120C, strain ndi1, stronger effect = lower value",0.989
same,normalized growth,"S. cerevisiae deletion strains, locus YMR058W, strain fet3, stronger effect = lower value",0.977
same,normalized growth,"S. cerevisiae deletion strains, locus YMR125W, strain sto1, stronger effect = lower value",0.971
same,normalized growth,"S. cerevisiae deletion strains, locus YMR129W, stronger effect = lower value",0.977
same,normalized growth,"S. cerevisiae deletion strains, locus YMR205C, strain PFK2, stronger effect = lower value",0.972
same,normalized growth,"S. cerevisiae deletion strains, locus YMR231W, strain pep5, stronger effect = lower value",0.959
same,normalized growth,"S. cerevisiae deletion strains, locus YNL071W, strain lat1, stronger effect = lower value",0.993
same,normalized growth,"S. cerevisiae deletion strains, locus YNL209W, strain ssb2, stronger effect = lower value",0.985
same,normalized growth,"S. cerevisiae deletion strains, locus YNL248C, strain rpa49, stronger effect = lower value",0.979
same,normalized growth,"S. cerevisiae deletion strains, locus YNL322C, strain KRE1 (second series), stronger effect = lower value",0.969
same,normalized growth,"S. cerevisiae deletion strains, locus YNR049C, strain mso1, stronger effect = lower value",0.972
same,normalized growth,"S. cerevisiae deletion strains, locus YOR001W, strain rrp6, stronger effect = lower value",0.981
same,normalized growth,"S. cerevisiae deletion strains, locus YOR070C, strain gyp1, stronger effect = lower value",0.972
same,normalized growth,"S. cerevisiae deletion strains, locus YOR080W, strain dia2, stronger effect = lower value",0.98
same,normalized growth,"S. cerevisiae deletion strains, locus YOR083W, strain WHI5, stronger effect = lower value",0.988
same,normalized growth,"S. cerevisiae deletion strains, locus YOR106W, strain vam3, stronger effect = lower value",0.973
same,normalized growth,"S. cerevisiae deletion strains, locus YOR265W, strain rbl2, stronger effect = lower value",0.986
same,normalized growth,"S. cerevisiae deletion strains, locus YOR270C, strain vph1, stronger effect = lower value",0.998
same,normalized growth,"S. cerevisiae deletion strains, locus YOR290C, strain snf2, stronger effect = lower value",0.974
same,normalized growth,"S. cerevisiae deletion strains, locus YPL051W, strain arl3, stronger effect = lower value",0.972
same,normalized growth,"S. cerevisiae deletion strains, locus YPL078C, strain atp4, stronger effect = lower value",0.976
same,normalized growth,"S. cerevisiae deletion strains, locus YPL106C, strain sse1, stronger effect = lower value",0.979
same,normalized growth,"S. cerevisiae deletion strains, locus YPL240C, strain hsp82, stronger effect = lower value",0.976
